Laboratory results taken from PubChem BioAssay (NCI).
Values joined by “and” are separate entries in the source; they are usually repeats but may differ in a detail not shown here. Identical values can stand only once. About 83,000 compounds went through this panel and 20% of them were active in at least one assay; those are over-represented in the sample as a whole.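 Interpretation: 100, growth as untreated; towards 0, rising growth inhibition; 0, no net growth; 0 to -100, cell death. Compounds scoring below 10 were considered active.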 Active and inactive are the calls of the source.

Legend:
Test in all cases: NCI-60 one-dose screen, 48 h (100 = growth as untreated, 0 = no growth, -100 = all killed)
Settings in all cases: 10 µM unless noted
HCT-15 colon = test system: HCT-15 colon
HT29 colon = test system: HT29 colon
SNB-75 CNS = test system: SNB-75 CNS
SNB-19 CNS = test system: SNB-19 CNS
U251 CNS = test system: U251 CNS
PC-3 prostate = test system: PC-3 prostate
SK-MEL-5 melanoma = test system: SK-MEL-5 melanoma
UACC-62 melanoma = test system: UACC-62 melanoma
LOX IMVI melanoma = test system: LOX IMVI melanoma
SK-MEL-28 melanoma = test system: SK-MEL-28 melanoma

Row | Structure (SMILES) | growth (HCT-15 colon) | growth (HT29 colon) | growth (SNB-75 CNS) | growth (SNB-19 CNS) | growth (U251 CNS) | growth (PC-3 prostate) | growth (SK-MEL-5 melanoma) | growth (UACC-62 melanoma) | growth (LOX IMVI melanoma) | growth (SK-MEL-28 melanoma)
1 | CCOC(=O)c1cc2c(n1Cc1cc(OC)cc(OC)c1Br)-c1nc(NC(C)=O)sc1CCC2 | 83% (inactive) | 63.3% (inactive) | 65.7% (inactive) | 83.9% (inactive) | 63.3% (inactive) | 22.1% (inactive) | 82.1% (inactive) | 67.3% (inactive) | 80.3% (inactive) | 98.6% (inactive)
2 | [Cu+].[NH-][C@H]1C[N-]C(=O)[C@H]([C@H]2CCN=C(N)N2)[N-]C(=O)/C(=C\NC(N)=O)[N-]C(=O)[C@H](CNC(=O)C[C@@H](N)CCCN)[N-]C(=O)[C@H](CO)[N-]C1=O | 100% (inactive) | 104% (inactive) | 88.2% (inactive) | 103% (inactive) | 101% (inactive) | 96% (inactive) | 109% (inactive) | 92.1% (inactive) | 98.7% (inactive) | 110% (inactive)
3 | N#Cc1c(N)nnn1Cc1cc(=O)oc2ccc(O)cc12 | 110% (inactive) | 102% (inactive) | 100% (inactive) | 102% (inactive) | 103% (inactive) | 97.3% (inactive) | 97.9% (inactive) | 99.9% (inactive) | 102% (inactive) | 112% (inactive)
4 | CN1CCN(c2ccc(Nc3ncc(C(N)=O)c(NCCCNC(=O)C4CCC4)n3)cc2)CC1 | 111% (inactive) | 44.4% (inactive) | 67.7% (inactive) | 63.9% (inactive) | 67% (inactive) | 77.6% (inactive) | 92.3% (inactive) | 108% (inactive) | 64.8% (inactive) | 103% (inactive)
5 | CCN(CC)CCOc1ccc(/C(=C(\Cl)c2ccccc2)c2ccccc2)cc1 | -1.24% (active) and 0.736% (active) | -46.7% (active) and 7.7% (active) | 27.2% (inactive) and 31.5% (inactive) | 52.4% (inactive) and 86.6% (inactive) | 23.1% (inactive) and 72.8% (inactive) | 49.1% (inactive) and 91.3% (inactive) | -97.4% (active) and -99.3% (active) | -54.2% (active) and 9.63% (active) | -42.7% (active) and 85.4% (inactive) | -28% (active) and -41.1% (active)
6 | CN1Cn2c(ccc2C(F)(F)F)C(=O)CS1(=O)=O | 105% (inactive) | 105% (inactive) | 79.1% (inactive) | 105% (inactive) | 101% (inactive) | 105% (inactive) | 103% (inactive) | 99.4% (inactive) | 99.2% (inactive) | 105% (inactive)
7 | CCN1C(=O)N(c2ccccc2)C2NC(=S)N(/N=C/C=C/c3ccccc3)C21 (stereo not given) | 12.6% (inactive) | 4.84% (active) | 35.5% (inactive) | 22.6% (inactive) | 13.9% (inactive) | 14% (inactive) | 3.14% (active) | 20% (inactive) | 14.8% (inactive) | 60.1% (inactive)
8 | O=S(=O)(O)c1ccc(N=Nc2ccc(N=Nc3cccc4ccccc34)c(S(=O)(=O)O)c2)cc1 | 114% (inactive) | 105% (inactive) | 89.7% (inactive) | 110% (inactive) | 102% (inactive) | 84.5% (inactive) | 86.4% (inactive) | 98.4% (inactive) | 94.1% (inactive) | 110% (inactive)
9 | Nc1ncnc2c1C(c1ccc([N+](=O)[O-])cc1)c1sc3c(F)cccc3c1O2 (stereo not given) | 102% (inactive) | 112% (inactive) | 97% (inactive) | 102% (inactive) | 92.4% (inactive) | 91.6% (inactive) | 98.4% (inactive) | 81% (inactive) | 84.2% (inactive) | 106% (inactive)
10 | C[C@@H]1CC[C@@H]2[C@@H]1[C@H](OC(=O)/C=C/c1ccccc1)[C@]1(c3ccccc3)C[C@@H](NC(=O)CO)[C@@]2(C)O1 | 91.7% (inactive) | 109% (inactive) | 88% (inactive) | 96.2% (inactive) | 88.9% (inactive) | 78.9% (inactive) | 97.9% (inactive) | 71.7% (inactive) | 96.1% (inactive) | 103% (inactive)
11 | Cc1cccc(-c2nnc(SCC(=O)Nc3ncc(Cc4ccccc4)s3)n2N2C(=O)CSC2=S)c1 | 78.5% (inactive) | 81.2% (inactive) | -7.46% (active) | 54.1% (inactive) | 34.6% (inactive) | 57.3% (inactive) | 75.9% (inactive) | 20.1% (inactive) | 23.5% (inactive) | 51.3% (inactive)
12 | C=CCOc1ccc(/C=C2\SC(=S)N(CCc3ccc(O)cc3)C2=O)cc1 | 82.9% (inactive) | 88.4% (inactive) | 82% (inactive) | 93.3% (inactive) | 86% (inactive) | 90.4% (inactive) | 94.4% (inactive) | 73.8% (inactive) | -71.2% (active) | 110% (inactive)
13 | COC(=O)c1nc(-c2ccc(C)cc2)oc1S(=O)(=O)c1ccc(Cl)cc1 | 73.5% (inactive) | 102% (inactive) | 100% (inactive) | 96.4% (inactive) | 93.4% (inactive) | 97% (inactive) | 96.5% (inactive) | 90.4% (inactive) | 42.3% (inactive) | 99% (inactive)
14 | O=C(Nc1ccccc1C(=O)N/N=C(\c1ccccc1)c1ccccn1)c1ccccc1 | 25.7% (inactive) | 22.1% (inactive) | 64% (inactive) | 27.9% (inactive) | 10.8% (inactive) | 43.7% (inactive) | -20.9% (active) | -10.4% (active) | 14.5% (inactive) | 31.9% (inactive)
15 | O=C1OCC2=C1C(c1cccc(C(F)(F)F)c1)c1cc3c(cc1N2CCO)OCCO3 (stereo not given) | 14.1% (inactive) | 3.94% (active) | 42.4% (inactive) | 23.4% (inactive) | 14.7% (inactive) | 26.2% (inactive) | 22.9% (inactive) | 39.9% (inactive) | 37.4% (inactive) | 50% (inactive)
16 | O=C(Nc1ncc(Cc2cccc(C(F)(F)F)c2)s1)c1ccc(-n2cnnn2)cc1 | 38.7% (inactive) | 62% (inactive) | 83.4% (inactive) | 59.7% (inactive) | 64.4% (inactive) | 54.1% (inactive) | 37.8% (inactive) | 19.8% (inactive) | 46.6% (inactive) | 52.7% (inactive)
17 | Cc1ccc2[nH]c(=S)[nH]c(=O)c2c1 | 106% (inactive) | 102% (inactive) | 80.5% (inactive) | 101% (inactive) | 95% (inactive) | 102% (inactive) | 100% (inactive) | 103% (inactive) | 95.5% (inactive) | 111% (inactive)
18 | CN1CCN(Cc2ccc(NC(=O)c3cccc(C#Cc4c(N)ncc5ccc(F)cc45)c3)cc2C(F)(F)F)CC1 | -77.9% (active) | -56.1% (active) | -92.4% (active) | -85.9% (active) | -67.9% (active) | -19.2% (active) | -83.1% (active) | -51.1% (active) | -97.9% (active) | -90.2% (active)
19 | COc1cc(/C=C2\CCC/C(=C\c3cc(CN4CCCC4)c(O)c(OC)c3)C2=O)cc(CN2CCCC2)c1O | 16.3% (inactive) | -46.2% (active) | 20.3% (inactive) | 44.7% (inactive) | 25.3% (inactive) | 31.2% (inactive) | 71.1% (inactive) | 88.6% (inactive) | 9.9% (active) | 92.2% (inactive)
20 | O=C1/C(=C/c2cn(-c3ccccc3)nc2-c2ccccc2)SC(=S)N1c1ccccc1 | 101% (inactive) | 108% (inactive) | 97.2% (inactive) | 93.4% (inactive) | 103% (inactive) | 77.9% (inactive) | 98.9% (inactive) | 87.5% (inactive) | 86.8% (inactive) | 97.4% (inactive)
21 | COC(=O)/C=C1/SC(N2N=C(c3cccs3)CC2c2ccc(F)cc2)=NC1=O (stereo not given) | -9.66% (active) | 13.3% (inactive) | 48% (inactive) | 76.4% (inactive) | 22.1% (inactive) | 64.5% (inactive) | 54.1% (inactive) | 56.8% (inactive) | -46.5% (active) | 43.8% (inactive)
22 | Nc1nc(N)c2c(n1)NC(c1ccc(Cl)cc1)CC(c1cccc(Nc3ccncc3)c1)=N2 (stereo not given) | 71.5% (inactive) | 21% (inactive) | 67.2% (inactive) | 61.8% (inactive) | 34.6% (inactive) | 38.2% (inactive) | 52.1% (inactive) | 69.2% (inactive) | 25.4% (inactive) | 72.2% (inactive)
23 | CCOc1ccc(C(=O)Cc2ccccc2)cc1 | 98.2% (inactive) and 110% (inactive) | 104% (inactive) and 111% (inactive) | 101% (inactive) and 113% (inactive) | 101% (inactive) and 102% (inactive) | 108% (inactive) and 101% (inactive) | 102% (inactive) and 110% (inactive) | 106% (inactive) and 98.5% (inactive) | 98.2% (inactive) and 106% (inactive) | 102% (inactive) and 106% (inactive) | 115% (inactive) and 109% (inactive)
24 | Cn1cc(-c2csc(-c3cn(CCOC(N)=O)c4ccccc34)n2)c2cccnc21 | 64% (inactive) | 47.6% (inactive) | 80.7% (inactive) | 78.6% (inactive) | 77.8% (inactive) | 63.6% (inactive) | 71.9% (inactive) | 72.2% (inactive) | 79% (inactive) | 92.5% (inactive)
25 | Nc1ncc(-c2ccc3ncnc(N4CCc5ccc(Cl)cc54)c3c2)cc1C(F)(F)F | 14.9% (inactive) | 9.27% (active) | -23.4% (active) | 32.7% (inactive) | 28.4% (inactive) | 15.4% (inactive) | 22.6% (inactive) | 10.5% (inactive) | 11.7% (inactive) | 28.7% (inactive)
